Source: ChEMBL document CHEMBL3988442, “University of Dundee, Small-Polar-MMV Screening Library” (2021)
Among all 48,000 compounds or so, about 13,000 (27%) showed an effect of 50% or more. Some of the results follow.

System: Wolbachia pipientis
Test: Anti-Wolbachia Cell-Based Screen
Format: functional
Set-up: scale not given: in the data most compounds retested in dose-response had high values
Conditions: 5 µM

Row | Compound | Percent Effect
1 | Cc1ccc(S(=O)(=O)NC(=O)COc2cccc(C#N)c2)c(C)c1 | 41.14%
2 | CC(C)c1ncncc1C(=O)N1CCN(Cc2ccsc2)CC1 | 100.4%
3 | CNc1cc(C2CCN2c2ncccn2)nc(C)n1 (stereo not given) | 95.15%
4 | COc1ccc(-c2cnc(NC(C)=O)[nH]2)cc1 | -6.695%
5 | CCc1nc(C)sc1C(=O)N1CCN(c2ncccc2C)CC1 | 34.17%
6 | Cl.NCC(=O)N1CCCC1c1nccnc1Nc1ncccn1 (stereo not given) | 117.8%
7 | CCCn1ncc(CN(Cc2cccnc2)Cc2ccsc2)c1C | -8.215%
8 | C/C=C(\C)CN1C[C@H](NC(=O)CN2CCCC2=O)[C@@H](c2ccc(C)o2)C1 | 97.75%
9 | CCC[C@@H]1CN(Cc2ccc(C(F)(F)F)nc2)C[C@H]1C(=O)O | 8.814%
10 | Cc1cc(N2CCCC(O)(CN(C)C(=O)CCN)C2)c2cnccc2n1 (stereo not given) | 91.76%
11 | CC(C)c1cc(N2CCC(N)CC2)n2nccc2n1 | -3.508%
12 | CC(C)(O)CSCCNC(=O)c1ccc(F)cc1Cl | -9.614%
13 | CCOc1ccc(Cl)c(C(=O)N2CCN(c3ncccn3)CC2)n1 | 79.36%
14 | O=C(O)C(F)(F)F.O=C(c1cnccn1)N1CCO[C@H]2[C@H](OCc3cccnc3)CC[C@@H]21 | -4.658%
15 | Cc1cc(-c2nn3c(C(C)C)nnc3s2)on1 | 113.9%
16 | Cc1ccc(C(=O)O)cc1-c1cccc2c1CCNC2 | 128.8%
17 | Cc1cccc2c1OCCC2NCc1c(C)nn(C)c1N(C)C (stereo not given) | -23.23%
18 | CC1CCN(S(=O)(=O)c2cccn(CC(=O)N3CCOCC3)c2=O)CC1 | 5.887%
19 | COC1COC2(CCN(S(=O)(=O)c3ccc(F)cc3)CC2)C1 (stereo not given) | -4.083%
20 | CCCS(=O)(=O)N1Cc2nccn2CC(CN2CCCC2)C1.O=C(O)C(F)(F)F (stereo not given) | -1.434%
21 | O=C(CCC1CCCC1)N1CCC(O)(C(F)(F)F)C1 (stereo not given) | -0.53%
22 | Cc1nnc2n1CCN(C(=O)c1cn(-c3ccccc3)nn1)C2 | 102.5%
23 | O=C(NCCCNc1ccccn1)NCC1CCS(=O)(=O)C1 (stereo not given) | 10.33%
24 | Cc1ccc(F)c(C(=O)Nc2cccc(CCN3CCCC3)c2)c1 | -3.643%

Row | Compound | Percent Effect
25 | O=C(O)CC[C@@H]1CN(c2ncccc2F)CC[C@@H]1N1CCOCC1 | 1.489%
26 | Cc1nn(C)cc1CN1CCC(C2Nc3ccccc3S(=O)(=O)N2)CC1 (stereo not given) | -11.33%
27 | Cc1nn(CC(=O)O)c(C)c1NS(=O)(=O)c1cc2ccccc2s1 | 90.4%
28 | CN(C)c1ccc(CCNC(=O)NCc2ccc(N(C)C)nc2)cc1 | 5.041%
29 | Fc1cccc(CNc2cncc(-n3cccn3)n2)c1 | 9.755%
30 | CC(Oc1ccc(C(=O)NCCNS(C)(=O)=O)cn1)c1ccccc1 (stereo not given) | 12.3%
31 | O=C(NCc1cnn2cccnc12)C1CC(=O)N(Cc2cccnc2)C1 (stereo not given) | -5.518%
32 | COC(=O)c1ccc(S(=O)(=O)NCc2cccnc2N(C)C)cc1 | -18.83%
33 | CC(C)(C)Oc1ccccc1CNC(=O)C1CCCOC1 (stereo not given) | -47.48%
34 | Cc1cnn(CC2CCCN2C(=O)CCc2c(C)nc(C)[nH]c2=O)c1 (stereo not given) | 112.3%
35 | c1ccc(OCCCn2ccnc2-c2cn(C3CCNCC3)nn2)cc1 | 87.94%
36 | COC(=O)c1ccc(CNC(C)c2ccc(S(C)(=O)=O)cc2)cc1 (stereo not given) | -2.189%
37 | CCOC(=O)C1CCN(C(=O)c2cc(Br)ccc2-n2cnnn2)CC1 | 129.1%
38 | CC(NC(=O)N1CCS(=O)(=O)CC1)c1ccc(F)cc1Cl (stereo not given) | -12.17%
39 | O=C(NCc1ccccc1)c1nc2c(o1)CN(C(=O)c1cccnc1)C2.O=C(O)C(F)(F)F | -11.3%
40 | CC[C@@H]1N(CC2CCOCC2)CCC[C@]12CCC(=O)N2.O=C(O)C(F)(F)F | -7.738%
41 | CCS(=O)(=O)c1ccccc1N1CCC(NC(=O)c2ccc[nH]2)CC1 | 7.844%
42 | COc1ccc(OCc2nc(C(=O)N3CC[C@H](O)[C@@H](O)C3)co2)cc1 | -2.37%
43 | O=CO.c1nc(CN2CCCC(Cc3ccc(NC4CCCC4)nn3)C2)c[nH]1 (stereo not given) | 168.2%
44 | COc1ncc(-c2ccc(C(N)=O)cc2)c(OC)n1 | 99.76%
45 | Cc1nccc(-c2ccccc2)c1C(=O)N1CCC2(CN(C)C(=O)O2)C1 (stereo not given) | -8.281%
46 | CCc1c(C)nc2ccccc2c1N1CCC(O)CC1 | 26.44%
47 | OCC1CCCN(Cc2c(C3CCCC3)[nH]c3ncccc23)C1 (stereo not given) | 82.97%
48 | COc1cccc(CC(=O)N2CCN(c3cccc(C)c3)C(C)C2)c1 (stereo not given) | 0.04468%

Row | Compound | Percent Effect
49 | O=C(Nc1ccccc1F)N(CCO)Cc1ccsc1 | -6.968%
50 | O=C(NC[C@H]1OC[C@@H](NC2CCC2)[C@@H]1O)c1cccs1 | 2.166%
51 | Cc1cc(C)n(Cc2cc(C(=O)N3CCCC3c3ccccn3)n[nH]2)n1 (stereo not given) | 101.3%
52 | CCN(CC)C(=O)CN1CCCC1C(=O)N(C)C (stereo not given) | 1.193%
53 | CCc1ccccc1OCCN1CC[C@@]2(O)CCNC[C@H]2C1 | 3.949%
54 | Cc1ncc(CNC(=O)CCOc2ccccc2)c(C2CCCN2C)n1 (stereo not given) | -4.417%
55 | CN(Cc1ccc(O)cc1)C(=O)NCc1nnc2n1CCCCC2 | 89.08%
56 | CC(C)N1CCc2ncn(C)c2C1C(=O)NCCN1CCCC1 (stereo not given) | -5.495%
57 | O=C(NCCNS(=O)(=O)c1ccc2c(c1)CCCC2)c1ccoc1 | 1.057%
58 | Cc1cc(CNCC2CCCN(C(=O)OC(C)(C)C)C2)no1 (stereo not given) | -1.865%
59 | O=C(O)C(F)(F)F.O=C(c1ccccc1F)N1C[C@H]2CCC[C@@]2(COCc2ccncc2)C1 | -1.474%
60 | COCc1cccc(S(=O)(=O)NCc2cnn(C)c2C)c1 | 10.62%
61 | CCCC(=O)NC1CCCN(C(=O)c2ccc(C)nc2)C1 (stereo not given) | -3.666%
62 | Cc1ncc(C(=O)NCCNc2ccncc2)s1 | 106.3%
63 | Cc1nnc(NCc2ccccc2Cl)c(C#N)c1C | 4.284%
64 | CN(CC(=O)N1CCCC1c1cnn(C)c1)c1ccc(Cl)cn1 (stereo not given) | 7.888%
65 | CC(C)(C)c1cc(NC(=O)CN(Cc2cccs2)Cc2cccs2)on1 | 32.93%
66 | CS(=O)(=O)NC1CCN(CCOCc2ccccc2)CC1 | 0.008163%
67 | COC(=O)c1cccn1C1CCN(CCN2C(=O)CCC2=O)CC1 | 85.14%
68 | Cc1cc(C)n(C2CCCN(C(=O)c3c(C)c(C)n[nH]c3=O)C2)n1 (stereo not given) | -2.25%
69 | CCOCCN1CCN(Cc2nnc(-c3occc3C)o2)CC1CC (stereo not given) | 4.766%
70 | Cc1ccc(C(=O)N(Cc2cccnc2)C[C@@H]2CCC(=O)N2)s1 | 6.518%
